In the library only some 5.4% were active in any assay of this set; here they are far more common.
Calb FLC: affects C. albicans growth with fluconazole; growth inhibition, % (no concentration beside the values); 0.57% of 300,000 active; C. albicans CaCi-2 (fluconazole-resistant clinical isolate) + fluconazole, Alamar Blue growth, 48 h;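 active means growth inhibition above about 58% in most replicates, limit read from the data, passing the limit was not always enough; inconclusive means exactly half the replicates above a set limit; inactive means most replicates below a set limit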;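 further: all wells also contain fluconazole at 8 µg/ml as a sub-toxic cotreatment; 0% = median of DMSO wells and 100% = median of geldanamycin control wells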
CSC inhib: blocks cancer stem cells. cancer stem cell-like cells viability, luminescence. inhibition, % at 7.5 µM. 1.1% of 300,000 active. AID 2717; in the data active means inhibition above about 75%; inconclusive means no clear call, values can overlap the other calls; tested in HMLE shEcad cells
ALR H2O2 inh: inhibitors of human sulfhydryl oxidase ALR; P55789; purified ALR, DTT oxidation, H2O2 HRP-luminol luminescence; inhibition, % (no concentration beside the values); 3.8% of 290,000 active;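 active means mean replicate inhibition above about 79%, with every replicate also reaching it, limit read from the data; inconclusive means only one of the two criteria met; inactive means mean below limit and not every replicate reaching it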
Target sequence (P55789 whole entry, looked up): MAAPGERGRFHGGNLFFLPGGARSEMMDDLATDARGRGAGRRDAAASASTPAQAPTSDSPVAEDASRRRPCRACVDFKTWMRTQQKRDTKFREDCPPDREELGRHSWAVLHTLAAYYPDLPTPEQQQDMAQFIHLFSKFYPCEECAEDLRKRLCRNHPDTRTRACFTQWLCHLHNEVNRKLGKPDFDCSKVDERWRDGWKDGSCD
PP1 counter: blocks human PP1-alpha phosphatase, a PP5 counter-screen; P62136; purified PP1alpha, OMFP fluorescence; inhibition, % at 6.7 µM; 0.9% of 320,000 active; AID 2235;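 active means inhibition above the mean inhibition of all tested compounds plus 3 SD, computed separately for each screening campaign, cut at about 15% in these data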
Target sequence (P62136 whole entry, looked up): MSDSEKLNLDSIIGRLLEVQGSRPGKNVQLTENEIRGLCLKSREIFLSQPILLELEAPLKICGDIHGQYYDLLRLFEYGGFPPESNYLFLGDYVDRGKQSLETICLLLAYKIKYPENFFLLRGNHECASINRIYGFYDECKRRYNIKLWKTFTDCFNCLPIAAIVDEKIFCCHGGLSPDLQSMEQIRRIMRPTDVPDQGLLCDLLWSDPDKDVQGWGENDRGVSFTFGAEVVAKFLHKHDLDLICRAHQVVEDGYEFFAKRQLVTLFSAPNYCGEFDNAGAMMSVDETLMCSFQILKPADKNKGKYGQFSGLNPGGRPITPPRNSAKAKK
PP5 primary: inhibitors of human protein phosphatase 5 (PP5); P53041; purified PP5c, OMFP substrate fluorescence; inhibition, % at 6.7 µM; 0.18% of 320,000 active;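 active means inhibition above the campaign's mean inhibition across all tested compounds plus 3 SD, cut at about 9.5% in these data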;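 further: 0% = DMSO only and 100% = 100 µM cantharidin control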
* = called active by the depositor; ? = inconclusive; nt = not tested or not shown.

SMILES | Calb FLC | CSC inhib | ALR H2O2 inh | PP1 counter | PP5 primary
Clc1ccccc1Sc1ccc(-c2ccccn2)s1 | 8 | -1 | -5 | 2 | 0
COc1ccc(S(=O)(=O)N2CCSC2)cc1C | 3 | 0 | -3 | -4 | 1
Nc1cc(-c2nc3ncccc3o2)ccc1Cl | -6 | -2 | -6 | 0 | 0
Cc1ccc(S(=O)(=O)N2CCCC2CNC(=O)c2ccc3c(c2)OCO3)cc1 (stereo not drawn) | 6 | nt | 3 | -1 | 0
COc1ccc(NC(=O)c2cccc(S(=O)(=O)N3CCOCC3)c2)cn1 | -2 | 4 | -20 | 0 | 0
CC1CCN(C(=S)c2ccc(O)cc2)CC1 | -16 | 2 | 96* | -5 | 1
CCC(=O)Nc1ccc(N2CCCCC2)cc1 | -22 | 16 | nt | 1 | 0
Cc1cc(SCc2ccccc2C)nc(=O)[nH]1 | 1 | 11 | 29 | -3 | 1
O=C(O)CCc1ccccc1OC(=O)c1ccccc1 | -1 | -19 | -4 | 0 | -1
COC(=O)c1ccc(NC(=O)N2CCCC(C(=O)c3ccccc3OC)C2)cc1 (stereo not drawn) | -15 | 28 | 7 | 8 | 3
CCN(CC)C(=S)SCC(=O)c1ccccc1 | -3 | 9 | 29 | 6 | 0
CC(C)CN(Cc1cc(=O)oc2cc(-c3ccccc3)c(O)cc12)CC(C)C | -2 | 109* | 0 | 2 | 1
CN(C)c1ccc(NC(=O)Nc2ccc3snnc3c2)cc1 | 3 | -1 | 95* | 2 | -1
COc1ccc(/C=C(/NC(=O)c2ccccc2)c2nc3ccc(Cl)cc3[nH]2)cc1OC | 70* | 8 | -4 | -7 | -4
Cc1cc(NC(=O)C2CCCN(S(=O)(=O)c3cnc[nH]3)C2)ccc1Br (stereo not drawn) | -8 | 6 | 93* | -2 | 4
O=C(NC(=S)Nc1ccc(CN2CCCCC2)cc1)c1cccc(OCc2ccccc2)c1 | 30 | nt | 0 | 3 | 1
COCCNC(=O)Cn1cc(C(=S)N2CCCCC2)c2ccccc21 | -5 | -6 | -14 | 4 | 0
Cc1ccccc1NC(=O)CSc1nnc(C)c(=O)[nH]1 | -5 | nt | -7 | -2 | 1
CC(C)(C)Nc1nc(Cl)nc(N(C#N)CN2C(=O)c3ccccc3S2(=O)=O)n1 | 2 | 6 | 92* | -2 | 1
CNc1sc(C(=O)c2ccc(F)cc2)c(N)c1-c1nc2ccccc2s1 | 25 | 9 | 91* | 14 | 2
CCCCC(=O)NNC(=S)NC(=O)c1ccc(C)cc1 | 101* | 13 | 99* | -3 | 0
NC(=O)c1ccc(NC(=O)COC(=O)CCCN2C(=O)c3cccc4cccc(c34)C2=O)cc1 | 0 | -4 | -3 | -4 | 3
COc1cc(O)c(C(CCN2CCOCC2)c2cc(OC)c(OC)c(OC)c2)c(OC)c1 (stereo not drawn) | -11 | -5 | 24 | -5 | 1
COc1cccc(C(=O)CSc2nnc(-c3ccco3)n2CC2CCCO2)c1 (stereo not drawn) | -1 | -1 | 91* | 2 | 2
Cc1ccc(N(C(=O)c2cccs2)C2C=CS(=O)(=O)C2)cc1 (stereo not drawn) | -3 | -10 | 96* | -6 | 0
SMILES | Calb FLC | CSC inhib | ALR H2O2 inh | PP1 counter | PP5 primary
O=C(Nc1nc(-c2ccccn2)cs1)c1cc(Cl)ccc1[N+](=O)[O-] | -2 | 94* | 35 | 16* | 0
COc1ccc(/C=N/N=C2/NC(=O)CC(C(=O)O)S2)cc1 (stereo not drawn) | 0 | -16 | 3 | -4 | 2
CCOC(=O)CSc1n[nH]c(NC(=O)c2cccc(C)c2)n1 | -9 | 5 | 97* | 0 | 1
O=C(CCCCCCC(=O)Nc1ccccc1)NO | -11 | 106* | nt | 0 | 0
CN(C)S(=O)(=O)Oc1cccc(C(=O)Nc2cccc(Cl)c2)c1 | 108* | 22 | nt | 3 | 4
C/C(=N/N=C/c1ccc(N(C)C)cc1)c1ccccc1 | 1 | 2 | 66 | -5 | -1
Cc1cc(NC(=O)c2ccco2)sc1C | nt | 10 | 98* | -1 | 1
O=C(c1ccccn1)C1CCCN(Cc2nc(Cc3cccc(F)c3)no2)C1 (stereo not drawn) | -2 | -4 | nt | -6 | -1
O=C(CSc1ncnc2ccccc12)Nc1ccc2c(c1)OCO2 | 8 | 14 | 98* | -2 | 0
COC/C=C/C1=CC2=CC(=O)C(C)(OC(=O)c3cnc4ccccc4n3)C(=O)C2=CN1CCc1c[nH]c2ccccc12 (stereo not drawn) | 11 | 2 | -42 | 17* | 2
O=C(c1cc(F)ccc1F)C1CCCN(C(=O)CCc2cnccn2)C1 (stereo not drawn) | 1 | -8 | -5 | -3 | -1
CCCc1cc2c(=O)c(-c3ccc4c(c3)OCCO4)coc2cc1OS(C)(=O)=O | -4 | 52 | -3 | 2 | 6
CC1CCN(c2ccc(S(=O)(=O)N3CCC(C)CC3)cc2N)CC1 | -21 | 8 | 0 | -4 | 1
CCCCn1c(SCC(=O)NCCOC)nc2ccc(N3CCOCC3)cc2c1=O | 21 | 38 | 3 | 1 | -2
COc1cc([N+](=O)[O-])ccc1NC(=O)CSc1ccccn1 | 18 | -9 | -17 | -2 | 1
O=C(N/N=C(\CC(=O)c1cccs1)C(F)(F)F)c1ccncc1 | 4 | 25 | 98* | -5 | 2
Cc1occc1C(=O)N1CCCC(Nc2ccc(F)c(F)c2)C1 (stereo not drawn) | 22 | -4 | 50 | -1 | 1
O=C(CCc1ccccn1)N1CCCC(Nc2cccc(F)c2)C1 (stereo not drawn) | 10 | 7 | 51 | 1 | -5
Oc1ccc(-c2[nH]nc(-c3ccccc3)c2-c2nc3ccccc3[nH]2)cc1 | 20 | 4 | 84* | -2 | 1
COC(=O)c1ccccc1NC(=O)CSc1nc(-c2ccco2)cc(C(F)(F)F)n1 | nt | nt | nt | -9 | 3
CC(C)CC(NC(N)=O)C(=O)NCc1ccc(Cl)cc1 (stereo not drawn) | 1 | -11 | 12 | -6 | -2
CCc1ccc(-c2nc(CSCC(=O)N3CCN(c4ccccn4)CC3)c(C)o2)cc1 | -3 | -11 | 85* | 0 | 3
COc1ccc2[nH]c(C(=O)O)c(NS(=O)(=O)c3ccc(Cl)s3)c2c1 | 1 | -7 | 99* | 3 | 3
COc1ccccc1-c1cc(C(=O)Nc2cc(C)nn2-c2ccccc2)no1 | 6 | 40 | -5 | 6 | 3
COc1ccc(N2CCN(C(CNC(=O)C(=O)NCCCO)c3ccco3)CC2)cc1 (stereo not drawn) | 5 | -8 | 86* | -3 | -2
SMILES | Calb FLC | CSC inhib | ALR H2O2 inh | PP1 counter | PP5 primary
CC1(C)CC(NC(=O)N2c3ccccc3Sc3ccccc32)CC(C)(C)N1 | 2 | -4 | 99* | -3 | 0
Cc1cc(Br)ccc1OCC(=O)NNC(=O)Cc1ccccc1 | -1 | 11 | 1 | 0 | 1
COc1ccccc1OCC(=O)N1CCCC(Nc2ccc(C)c(C)c2)C1 (stereo not drawn) | 11 | -6 | 98* | 0 | 3
S=C(Nc1ccc(Oc2ccccc2)cc1)NC1CCCCCC1 | -9 | 95* | 18 | 3 | 4
CN1CCN(c2nc(Nc3ccc(F)cc3)nc(Nc3ccc(F)cc3)n2)CC1 | 20 | 10 | 91* | 1 | 1
N#CC1=C(SCC(=O)c2ccccc2)NC2=C(C(=O)CCC2)C1c1ccco1 (stereo not drawn) | -2 | 62 | 87* | 0 | 3
CCOC(=O)C1=C(C)NC(=O)CC1c1cc2c(cc1[N+](=O)[O-])OCO2 (stereo not drawn) | 3 | 3 | 91* | -1 | 3

Screening results: PubChem BioAssay, several laboratories
